Several values for one entry are separate records, joined by “and”; a condition that tells them apart may be missing. Identical values can stand only once. Inconclusive results are not listed. Some structures have more than one record in an assay (separate samples or runs), and their calls can disagree. Activity calls are given as the source filed them. Rule for the calls, unless noted: active = hit-call score of the fitted dose curve at least 0.9, where 1 is the maximum; inactive = score below 0.9.
Tests used:
[1] = CCTE_Shafer_MEA_acute_per_burst_spike_number_mean: CCTE's Neural Acute Assay for Average Number of Spikes Per Burst, Shafer Lab (AID 2284015);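 note: hits are decreases in mean spikes per burst versus baseline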
Method in brief: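 Read-out: percent change in mean spikes per burst, each well's post-exposure 40-min recording versus its own 40-min baseline. Rat cortical cultures, DIV 13 or 15, compounds 0.03-40 uM; DMSO is negative control, loss-of-signal fitting.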

[2] = CCTE_Shafer_MEA_acute_interburst_interval_mean: CCTE's Neural Acute Assay for Mean Interburst Interval, Shafer Lab (AID 2284016);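 note: percent change of mean interburst interval versus each well's own pre-dose baseline; curves fitted for decrease in interburst interval relative to DMSO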
Method in brief: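 Rat cortical cultures, DIV 13/15; 20 min equilibration, 40 min baseline, compound 0.03-40 uM, 40 min re-recording, 37 C. Spikes detected at 8x rms noise (300-5000 Hz band-pass). Endpoint: % change in interburst interval, fitted in loss direction vs DMSO.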

[3] = CCTE_Shafer_MEA_acute_burst_percentage_mean: CCTE's Neural Acute Assay for Percentage of Spikes in a Burst, Shafer Lab (AID 2284017);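 for AC50: curve fitted for loss of signal so potency reflects decreased burst percentage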
Method in brief: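 Rat cortical cultures, DIV 13/15, 37 C. Spikes detected at 8x rms noise (300-5000 Hz band-pass). Burst spikes/total spikes averaged across electrodes per well; % change post- vs pre-treatment (40 min each), loss-of-signal fit vs DMSO.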

[4] = CCTE_Shafer_MEA_acute_burst_percentage_std: CCTE's Neural Acute Assay for Standard Deviation of Burst Percentage, Shafer Lab (AID 2284018);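 note: fitted in the negative direction so actives lower burst percentage SD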
Method in brief: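 Primary rat cortical neurons on 16-electrode MEA wells were recorded 40 min at baseline (DIV 13 or 15), then 40 min after compound (0.03-40 uM), at 37 C. Well value is SD across electrodes of spikes-in-bursts/total spikes; endpoint is percent change, DMSO-referenced.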

[5] = CCTE_Shafer_MEA_acute_per_network_burst_spike_number_mean: CCTE's Neural Acute Assay for Average Number of Spikes in a Network Burst, Shafer Lab (AID 2284019);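 for AC50: curve fitted for loss of signal so actives reduce spikes per network burst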
Method in brief: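 Primary rat cortical neurons on 16-electrode MEA wells, DIV 13 or 15, 37 C; 40-min baseline then 40-min recording with compound (0.03-40 uM). Spikes per network burst (total spikes/number of bursts) expressed as percent change from baseline, DMSO reference.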

[6] = CCTE_Shafer_MEA_acute_per_network_burst_spike_number_std: CCTE's Neural Acute Assay for Standard Deviation of Number of Spikes in a Network Burst, Shafer Lab (AID 2284020);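 note: fitted for decrease in spike-number SD versus DMSO so actives lower it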
Method in brief: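 Primary rat cortical neurons on 48-well MEAs (16 electrodes/well) recorded at DIV 13 or 15: 40-min baseline, then 40 min with compound (0.03-40 uM), 37 C. Value is percent change in SD of spikes per network burst, relative to DMSO.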

[7] = CCTE_Shafer_MEA_acute_per_network_burst_electrodes_number_mean: CCTE's Neural Acute Assay for Mean Number of Electrodes in a Network Burst, Shafer Lab (AID 2284021);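 note: curves fitted for decreases only so hits reduce electrodes per burst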
Method in brief: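 Rat primary cortical neurons on 48-well MEAs, DIV 13 or 15, were treated at 0.03-40 uM. Spikes were detected at 8x rms noise and recorded at 37 C. The mean electrodes per network burst in a 40 min exposure recording was expressed as percent change from a 40 min baseline.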

[8] = CCTE_Shafer_MEA_acute_network_burst_percentage: CCTE's Neural Acute Assay for Percentage of Network Bursts, Shafer Lab (AID 2284022);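 note: curves fitted for loss so actives lower network burst percentage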
Method in brief: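 Rat primary cortical neuron networks on 48-well MEA plates, DIV 13 or 15, treated acutely with compound (0.03-40 uM, at least three wells). Percent of spikes within network bursts compared between 40-min recordings before and during exposure at 37 C, expressed as percent change.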

[9] = CCTE_Shafer_MEA_acute_cross_correlation_area: CCTE's Neural Acute Assay for Area of Cross Correlation, Shafer Lab (AID 2284024);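 note: curves fitted for loss of cross-correlation area so actives lower synchrony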
Method in brief: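 Rat primary cortical neurons on 48-well MEA, DIV 13 or 15; compounds 0.03-40 uM. Baseline and post-exposure 40 min recordings at 37 C; percent change in area under pooled inter-electrode cross-correlation near zero lag, relative to DMSO.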

[10] = CCTE_Shafer_MEA_acute_cross_correlation_HWHM: CCTE's Neural Acute Assay for Cross Correlation at Half Width at Half Maximum, Shafer Lab (AID 2284026);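 note: percent change per well from pre-dose baseline in spike cross-correlogram half width; hits are a decrease in cross-correlogram half width relative to DMSO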
Method in brief: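 Rat primary cortical neurons on 48-well MEA plates; 40-min baseline and 40-min post-exposure recordings at 37 C on DIV 13 or 15, compounds 0.03-40 uM. Spikes detected at 8x rms noise; percent change in cross-correlogram HWHM per well vs baseline.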

[11] = CCTE_Shafer_MEA_acute_synchrony_index: CCTE's Neural Acute Assay for Synchrony, Shafer Lab (AID 2284027);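 note: network synchrony index of spontaneous spiking in primary rat cortical neurons on MEAs; fitted for loss of signal so actives lower synchrony relative to DMSO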
Method in brief: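 Primary rat cortical neurons on 16-electrode MEA wells were recorded 40 min at baseline (DIV 13 or 15) and 40 min after compound (0.03-40 uM) at 37 C. Synchrony index (0-1) expressed as percent change from baseline, versus DMSO.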

[12] = target: Estrogen receptor (Homo sapiens) (UniProt P03372); assay: CCTE_Deisenroth_AIME_384WELL_LUC_Active: CCTE's 384-well Estrogen Receptor Transactivation Assay with AIME metabolic competence (ERTA luciferase; metabolism positive), Deisenroth Lab (AID 2284030; active = hit-call score of the fitted dose curve at least 0.9, where 1 is the maximum)
Method in brief: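 Chemicals (10-point, 0.002-200 uM) were first incubated 2 hours with alginate-immobilized induced male Sprague Dawley rat liver S9. The conditioned medium was then applied to VM7Luc4E2 cells for 24 hours, with ER luciferase induction read by luminescence relative to 17beta-estradiol.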

[13] = target: Estrogen receptor (Homo sapiens) (UniProt P03372); assay: CCTE_Deisenroth_AIME_384WELL_LUC_Inactive: CCTE's 384-well Estrogen Receptor Transactivation Assay without AIME metabolic competence (ERTA luciferase; metabolism negative), Deisenroth Lab (AID 2284038; active = hit-call score of the fitted dose curve at least 0.9, where 1 is the maximum;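 note: hits raise estrogen receptor luciferase signal so potencies reflect agonists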)
Method in brief: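 Chemicals (10-point series, 0.002 - 200 uM) were incubated 2 hours with alginate-water microsphere lids lacking S9, then the conditioned medium was transferred to VM7Luc4E2 breast cells for 24 hour. Luciferase induction was read by bioluminescence, fitted upward relative to 17beta-estradiol.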

[14] = CCTE_Deisenroth_AIME_96WELL_CTox_Active: Cytotoxicity Assessment (CTOX) in CCTE's 96-well Estrogen Receptor Transactivation Assay with AIME metabolic competence (metabolism positive), Deisenroth Lab (AID 2284028; active = hit-call score of the fitted dose curve at least 0.9, where 1 is the maximum)
Method in brief: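 Chemicals (0.002–200 uM) were first incubated 2 h with alginate-immobilized phenobarbital/beta-naphthoflavone-induced male rat liver S9; conditioned medium then went onto VM7Luc4E2 cells for 24 h, with viability read by protease-substrate fluorescence, fitted bidirectionally.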

[15] = CCTE_Deisenroth_AIME_96WELL_CTox_Inactive: Cytotoxicity Assessment (CTOX) in CCTE's 96-well Estrogen Receptor Transactivation Assay without AIME metabolic competence (metabolism negative), Deisenroth Lab (AID 2284029; active = hit-call score of the fitted dose curve at least 0.9, where 1 is the maximum)
Method in brief: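 Chemicals (10-point series, 0.002-200 uM) were incubated 2 h with alginate-water microspheres lacking S9. The conditioned medium was then transferred onto VM7Luc4E2 cells for 24 h. Viability was measured by protease-substrate cleavage to a fluorescent probe, with loss of signal fitted bidirectionally; n≥4 experimental replicates.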

[16] = CCTE_Shafer_MEA_dev_firing_rate_mean: CCTE's Neural Network Formation Assay for Mean Firing Rate, Shafer Lab (AID 2284031);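 note: curve fitted for loss of firing so AC50 reflects decreased mean firing rate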
Method in brief: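 Primary rat cortical neurons on 48-well, 16-electrode MEAs (PEI-coated, laminin at plating), exposed from day 0 with compound renewed at DIV 5 and 9. Spikes recorded DIV 5, 7, 9, 12; well-mean firing rate collapsed to trapezoidal AUC, loss-of-signal vs DMSO.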

[17] = CCTE_Shafer_MEA_dev_per_burst_spike_percent: CCTE's Neural Network Formation Assay for Percent of Spikes in a Burst, Shafer Lab (AID 2284032);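 note: fitted as a decrease in burst spike percentage below DMSO baseline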
Method in brief: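 Rat primary cortical neurons on 16-electrode MEA wells, dosed from plating day 0 for 12 days with renewal on DIV 5 and 9; spikes-in-bursts percentage averaged over bursting electrodes, collapsed as AUC across days 5, 7, 9, 12; loss direction versus DMSO.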

[18] = CCTE_Deisenroth_AIME_384WELL_CTox_Active: Cytotoxicity Assessment (CTOX) in CCTE's 384-well Estrogen Receptor Transactivation Assay with AIME metabolic competence (metabolism positive), Deisenroth Lab (AID 2284037; active = hit-call score of the fitted dose curve at least 0.9, where 1 is the maximum;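 note: activity means signal loss indicating cell death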)
Method in brief: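 VM7Luc4E2 breast cells received medium pre-incubated 2 h with chemical over alginate microspheres holding induced male Sprague Dawley rat liver S9; viability read 24 h later by protease-substrate fluorescence. Loss of signal, bidirectional fit, 0.002–200 uM.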

Measured: AC50

Sequence of Estrogen receptor (Homo sapiens) (P03372 whole entry, looked up): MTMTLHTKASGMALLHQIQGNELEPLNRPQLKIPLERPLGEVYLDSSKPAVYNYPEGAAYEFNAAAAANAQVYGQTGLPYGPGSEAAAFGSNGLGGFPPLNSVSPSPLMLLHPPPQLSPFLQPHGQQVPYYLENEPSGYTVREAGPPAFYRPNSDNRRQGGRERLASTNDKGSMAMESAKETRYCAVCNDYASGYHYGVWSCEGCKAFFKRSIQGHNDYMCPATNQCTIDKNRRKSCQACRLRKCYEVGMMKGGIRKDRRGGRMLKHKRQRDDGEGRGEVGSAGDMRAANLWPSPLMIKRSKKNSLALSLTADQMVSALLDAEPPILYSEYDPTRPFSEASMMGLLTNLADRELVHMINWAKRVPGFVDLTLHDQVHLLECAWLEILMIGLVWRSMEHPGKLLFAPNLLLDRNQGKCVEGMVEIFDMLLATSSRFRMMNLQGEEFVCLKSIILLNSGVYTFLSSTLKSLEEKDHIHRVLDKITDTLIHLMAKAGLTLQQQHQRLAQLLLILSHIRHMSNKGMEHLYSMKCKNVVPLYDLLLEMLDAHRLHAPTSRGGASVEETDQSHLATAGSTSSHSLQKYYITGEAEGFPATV

CCCCOCCOCCO
not listed: [14] | [15] | [16] | [17] | [18]
inactive: all other assays above

CC/C(=C(\c1ccccc1)c1ccc(OCCN(C)C)cc1)c1ccccc1
inactive: [1] | [2] | [4] | [5] | [6] | [7] | [9] | [10] | [11]
active: [1] 18.3 µM | [2] 3.74 µM | [3] 18.3 µM and 15.8 µM | [4] 15.3 µM | [6] 18.3 µM | [8] 18.3 µM and 13.2 µM | [10] 16.4 µM | [11] 14.8 µM | [14] 7.84 µM | [15] 74.1 µM | [16] 0.0329 µM | [17] 1.98 µM

CCCCN(CCO)CCO
inactive: [1] | [3] | [4] | [6] | [7] | [9] | [10] | [11]
active: [2] 24.1 µM | [5] 15 µM | [8] 15 µM

O=C(c1ccc(OCCN2CCCCC2)cc1)c1c(-c2ccc(O)cc2)sc2cc(O)ccc12
active: [3] 32.5 µM | [5] 4.05 µM | [6] 33.9 µM | [10] 32.7 µM | [11] 36.8 µM
inactive: [1] | [2] | [4] | [7] | [8] | [9]

C=C(C)C(N)=O
inactive: [12] | [18] | [13]

CC(=O)OC/C=C(C)/C=C/C=C(C)/C=C/C1=C(C)CCCC1(C)C
inactive: [12] | [18] | [13]

CC(C)CCCC(C)(C)O
not listed: [12] | [13] | [14] | [15] | [16] | [17] | [18]
inactive: all other assays above

CCCC[N+](C)(CCCC)CCCC
inactive: [12]

OC[C@H]1O[C@@H](O[C@H]2[C@H](O)[C@@H](O)[C@H](O)O[C@@H]2CO)[C@H](O)[C@@H](O)[C@H]1O
inactive: [12] | [18] | [13]

CC(=O)c1ccc2ccccc2c1
active: [12] 74.9 µM
inactive: [18] | [13]

C#C[C@]1(O)CC[C@H]2[C@@H]3CCc4cc(O)ccc4[C@H]3CC[C@@]21C
active: [14] 135 µM | [15] 116 µM | [18] 77.6 µM

CCCCCCCCCCCCN1CCOCC1
inactive: [12] | [18] | [13]

From PubChem BioAssay (EPA / NIEHS)
